PubChem BioAssay (NCI)
This is part of a sample that, as a whole, favours compounds with a hit. Of some 79,000 tested, about 15% had one in any assay. Values without a mark were called inactive. Activity calls are given as the source filed them. Cut-off read from the data, not from the text of the source: active = growth inhibition above about 70%; inactive = the rest.

Columns and labels:
[1] = NCI Yeast Anticancer Drug Screen. Data for the rad50 strain (AID 155);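 note: 0% = growth of vehicle-only cultures of the same strain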; conditions: S. cerevisiae rad50 strain growth inhibition; at 50.0 µM; stronger effect = higher value
Procedure, shortened: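 Readout: growth inhibition relative to vehicle-treated cultures. Compound exposure was carried out in a genetically defined yeast strain deficient in DNA damage repair.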

[2] = NCI Yeast Anticancer Drug Screen. Data for the mec2-1 strain (AID 157); conditions: S. cerevisiae mec2-1 strain, at 50.0 µM, stronger effect = higher value
Procedure, shortened: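 Yeast mec2-1 mutant treated with compound. Readout: growth inhibition vs vehicle controls.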

[3] = NCI Yeast Anticancer Drug Screen. Data for the sgs1 mgt1 strain (AID 161);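 note: 0% = growth of cultures given vehicle only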; conditions: S. cerevisiae sgs1 mgt1 strain, at 50.0 µM, stronger effect = higher value
Procedure, shortened: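 Inhibition of yeast growth, normalised to vehicle-treated controls, is reported for a strain bearing genetic alterations in DNA damage repair.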

[4] = NCI Yeast Anticancer Drug Screen. Data for the cln2 rad14 strain (AID 165);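 note: 0% = growth equal to vehicle treated cultures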; conditions: S. cerevisiae cln2 rad14 strain, at 50.0 µM, stronger effect = higher value
Procedure, shortened: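 cln2 rad14 yeast strain; compound exposure; growth inhibition read vs vehicle controls.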

[5] = NCI Yeast Anticancer Drug Screen. Data for the bub3 strain (AID 167); conditions: S. cerevisiae bub3 mutant strain, at 50.0 µM, stronger effect = higher value
Procedure, shortened: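 Readout: yeast growth inhibition, expressed relative to vehicle-only wells. The test organism is a mutant strain from a panel with lesions in DNA repair or checkpoint genes.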

[6] = NCI Yeast Anticancer Drug Screen. Data for the mlh1 rad18 strain (AID 175); conditions: S. cerevisiae mlh1 rad18 strain growth inhibition; at 50.0 µM; stronger effect = higher value
Procedure, shortened: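 Yeast w/ defined DNA-repair lesions; compound exposure; growth vs vehicle controls → % inhibition.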

| SMILES | growth inhibition [1] | growth inhibition [2] | growth inhibition [3] | growth inhibition [4] | growth inhibition [5] | growth inhibition [6] |
| --- | --- | --- | --- | --- | --- | --- |
| Nc1ncnc2c1ccn2Cc1c(F)cccc1Cl | -0.8% | -7.3% | -10.9% | -1.2% | 6.05% | -13.6% |
| CC1=C/C(=N\N(C)C)C(C(O)(C(F)(F)F)C(F)(F)F)C(C)(C)C1 (stereo unspecified) | 4.75% | -19.1% | -10.4% | 9.35% | -14.7% | -13% |
| Cn1ncc2c(NN)nc(Cl)nc21 | 8.6% | -18.7% | -4.55% | -18.4% | -14.8% | 7% |
| CNC(=O)c1n[nH]c(=S)[nH]c1=O | -7.4% | -4.9% | 0.8% | -52.8% | -6.7% | -7.5% |
| CC(=O)Nc1ccc2c(c1)N(O)C(=O)C2(C)C | 7.9% | 6.3% | 11.4% | -36.1% | 5.5% | -0.6% |
| CCCCc1c2c(nc3c1CCC/C3=C\c1ccccc1)/C(=C/c1ccccc1)CCC2 | -5.05% | 16.9% | -1.3% | 9.7% | -0.55% | 22.3% |
| CN(N=O)C(=O)NC(C=O)C(O)C(O)C(O)CO (stereo unspecified) | 5.25% | -23.4% | 28.4% | 12.2% | 0.4% | 1.6% |
| CNc1ncnc2c1ncn2C1OC(CO)C(O)C1O (stereo unspecified) | -1.4% | 9.95% | 4.45% | -20.1% | -4.1% | 6% |
| Cc1ccsc1/C=N/Nc1cnccn1 | 11.1% | 2.6% | 17.3% | 6.15% | 0.4% | 19.9% |
| C=C1c2ccccc2N(S(=O)(=O)c2ccc(C)cc2)C12CCCCC2 | 3.9% | 14.6% | -10.2% | -3.2% | -0.7% | -6% |
| C[N+]1=C(/C=C/c2ccnc3c(O)cccc23)C(C)(C)c2ccccc21 | 10% | 11.2% | 2.45% | -60.4% | -6.4% | 8.65% |
| CC(C)=CC(C)(O)c1nc2ccccc2s1 (stereo unspecified) | -2.75% | 21.7% | 7.25% | -6.95% | 1.1% | 5.2% |
| C/C=C/c1ccc2oc(-c3ccc(OC4OC(C)C(O)C(O)C4O)cc3)c(C)c2c1 (stereo unspecified) | 98.9% (active) | 99% (active) | 99.2% (active) | 98.7% (active) | 98.5% (active) | 51.9% |
| Cc1nc(N(CCO)CCO)c2sc(=S)n(-c3ccccc3)c2n1 | -35.5% | -16.4% | -43.9% | -13.7% | -14.2% | -45.8% |
| O=C(NC(NC(NC(=O)c1ccc([N+](=O)[O-])cc1)c1ccc([N+](=O)[O-])cc1)c1ccc([N+](=O)[O-])cc1)c1ccc([N+](=O)[O-])cc1 (stereo unspecified) | 3.35% | -10.4% | 1.65% | -24.9% | -5.3% | -7.95% |
| Nc1nc(F)nc2c1ncn2C1OC(CO)C(O)C1O (stereo unspecified) | -10.3% | 2.25% | 8.25% | 0.1% | 2.15% | -12.2% |
| O=C(Nc1nc(C23CC4CC(CC(C4)C2)C3)cs1)c1cc2cc(Br)cc(Br)c2oc1=O | -8.75% | -13.8% | 23.3% | 19.9% | -12.8% | -8.4% |
| Nc1nc(N)nc(CCCCc2nc(N)nc(N)n2)n1 | -28.1% | -16% | -14.3% | -15.7% | -59.5% | -21.5% |
| CC(=O)c1cc(C)c(O)c(C)c1 | -4.25% | -8.8% | 0.05% | -4.05% | -6.75% | -5.55% |
| COc1c(C)cc(Cc2ccc3c(c2)OCO3)cc1C | -7.8% | -12.9% | 4.2% | -22% | -10.6% | -5.3% |
| O=C1OC(=O)C(=C(c2ccccc2)c2ccccc2)C1=C(c1ccccc1)c1ccccc1 | 51.8% | 64.1% | 48.4% | 43.5% | 53.1% | 76.8% (active) |

| SMILES | growth inhibition [1] | growth inhibition [2] | growth inhibition [3] | growth inhibition [4] | growth inhibition [5] | growth inhibition [6] |
| --- | --- | --- | --- | --- | --- | --- |
| Cc1ccc(C(=O)CCN2CCOCC2)c(C)c1 | 40.1% | 5.55% | 26.6% | -4.65% | 29.1% | 31% |
| CCN(C(=O)CCl)c1ccccc1 | 15% | 0.35% | -0.1% | -12.6% | -7.25% | 14.2% |
| Cc1cc2nc3c(C(OC4OC(CO)C(O)C(O)C4O)C(O)CO)nn(-c4ccccc4)c3nc2cc1C (stereo unspecified) | -23% | -13.8% | -35.1% | 0.25% | -26.9% | 0.75% |
| O=C(Oc1ccc2ccccc2c1CN1CCOCC1)c1ccc([N+](=O)[O-])cc1 | 45.8% | 29.9% | 33.8% | 30.1% | 35.5% | 52% |
| CCS(=O)(=O)C(S(C)(=O)=O)S(=O)(=O)C(C)C (stereo unspecified) | -1.65% | 31.6% | 8.45% | -9.15% | 26.8% | 14% |
| CN(C)Cc1ccnc(Cl)n1 | -16.2% | 20.1% | -16.8% | -34.5% | -13.3% | -8.1% |
| CCOCCOC(=O)/C=C/c1ccccc1 | 17.6% | -9.6% | -4.35% | -46.8% | 8.15% | -3.15% |
| COC(=O)COc1cc2c(cc1C(C)c1ccc(O)cc1)OCO2 (stereo unspecified) | 98.8% (active) | 98.5% (active) | 99% (active) | 99.1% (active) | 99.2% (active) | 98.7% (active) |
| O=c1[nH]n2c(=O)cc[nH]c2c1-c1nnns1 | -15.8% | -2.95% | -36.1% | 9.65% | -21.1% | -25.2% |
| CSc1c2c([nH]c(=O)c1C#N)-c1ccccc1CC2 | -6.5% | -1.4% | 4.85% | 15.1% | -3.65% | 3.95% |
| O=S(=O)(O)C1=CC(=N/Cl)/C=CC/1=N\Cl | -25.8% | -23.8% | -14.6% | -4.15% | -42% | -25.2% |
| O=C1c2ccccc2-c2c1c1ccccc1c(=O)n2Cc1ccco1 | 16.1% | -29.2% | -2.8% | 8.85% | -11.2% | -18.9% |
| O=C(/C=C/c1ccccc1)CC1OC(=O)c2ccccc21 (stereo unspecified) | 14.3% | -15.9% | 10.3% | 23.1% | 3.15% | -20.9% |
| Nc1nc(C(=O)O)c([N+](=O)[O-])c(=O)[nH]1 | -31.6% | -13.7% | -14.4% | -20.5% | -6.9% | -11.8% |
| S=c1nc(-c2ccnc(-c3nc(=S)[nH][nH]3)c2)[nH][nH]1 | -18.4% | -18.4% | -18.8% | 43.7% | -9.75% | -43.7% |
| CNc1ccccc1C(=O)N/N=C/C1CCCCC1 | 0.6% | -2.65% | 16.6% | -6.85% | 9.85% | 8.35% |
| O=P(c1ccccc1)(c1ccccc1)c1ccccc1OCc1cccc(COc2ccccc2P(=O)(c2ccccc2)c2ccccc2)n1 | -7.05% | -7.5% | -11.7% | -21.9% | -2.6% | 31.1% |
| CC(C)(CCN)[N+](=O)[O-] | -5.15% | 9.15% | 17.9% | -88.3% | 5.55% | -2.5% |
| N#C/C=C(\N)C(C#N)C#N | -4.85% | -25.9% | -3.15% | 6.75% | -3.6% | 4.8% |
| CC1CN(Cc2ccccc2)C(=O)C1=O (stereo unspecified) | -20.4% | 17.1% | -21.3% | -12.7% | -9.8% | -11.9% |
